# Source: PubChem BioAssay AID2073 (Sanford-Burnham Center for Chemical Genomics, 2009)
# Among all 290,000 compounds or so, about 570 (0.2%) were called active. Not shown: some 1% with an inconclusive outcome. Cut-off read from the data, not from the text of the source: active = inhibition mostly above about 51% (no sharp cut-off); inconclusive = no clear call, values can overlap the other calls; inactive = mostly below about 53%. Only a selection was taken, and actives are over-represented in it overall.
# Biological target: Voltage-dependent N-type calcium channel subunit alpha-1B (Homo sapiens) (UniProt Q00975)
# Assay: disruptors of CaV2.2 binding to Mint1 – biochemical, HTRF (AID 2073)
# Conditions: HTRF protein-protein interaction, Mint1-CaV2.2, at 20 µM, stronger effect = higher value
# [1] = measured here: average of repeat tests
# Sequence of Voltage-dependent N-type calcium channel subunit alpha-1B (Homo sapiens) (Q00975 whole entry, looked up): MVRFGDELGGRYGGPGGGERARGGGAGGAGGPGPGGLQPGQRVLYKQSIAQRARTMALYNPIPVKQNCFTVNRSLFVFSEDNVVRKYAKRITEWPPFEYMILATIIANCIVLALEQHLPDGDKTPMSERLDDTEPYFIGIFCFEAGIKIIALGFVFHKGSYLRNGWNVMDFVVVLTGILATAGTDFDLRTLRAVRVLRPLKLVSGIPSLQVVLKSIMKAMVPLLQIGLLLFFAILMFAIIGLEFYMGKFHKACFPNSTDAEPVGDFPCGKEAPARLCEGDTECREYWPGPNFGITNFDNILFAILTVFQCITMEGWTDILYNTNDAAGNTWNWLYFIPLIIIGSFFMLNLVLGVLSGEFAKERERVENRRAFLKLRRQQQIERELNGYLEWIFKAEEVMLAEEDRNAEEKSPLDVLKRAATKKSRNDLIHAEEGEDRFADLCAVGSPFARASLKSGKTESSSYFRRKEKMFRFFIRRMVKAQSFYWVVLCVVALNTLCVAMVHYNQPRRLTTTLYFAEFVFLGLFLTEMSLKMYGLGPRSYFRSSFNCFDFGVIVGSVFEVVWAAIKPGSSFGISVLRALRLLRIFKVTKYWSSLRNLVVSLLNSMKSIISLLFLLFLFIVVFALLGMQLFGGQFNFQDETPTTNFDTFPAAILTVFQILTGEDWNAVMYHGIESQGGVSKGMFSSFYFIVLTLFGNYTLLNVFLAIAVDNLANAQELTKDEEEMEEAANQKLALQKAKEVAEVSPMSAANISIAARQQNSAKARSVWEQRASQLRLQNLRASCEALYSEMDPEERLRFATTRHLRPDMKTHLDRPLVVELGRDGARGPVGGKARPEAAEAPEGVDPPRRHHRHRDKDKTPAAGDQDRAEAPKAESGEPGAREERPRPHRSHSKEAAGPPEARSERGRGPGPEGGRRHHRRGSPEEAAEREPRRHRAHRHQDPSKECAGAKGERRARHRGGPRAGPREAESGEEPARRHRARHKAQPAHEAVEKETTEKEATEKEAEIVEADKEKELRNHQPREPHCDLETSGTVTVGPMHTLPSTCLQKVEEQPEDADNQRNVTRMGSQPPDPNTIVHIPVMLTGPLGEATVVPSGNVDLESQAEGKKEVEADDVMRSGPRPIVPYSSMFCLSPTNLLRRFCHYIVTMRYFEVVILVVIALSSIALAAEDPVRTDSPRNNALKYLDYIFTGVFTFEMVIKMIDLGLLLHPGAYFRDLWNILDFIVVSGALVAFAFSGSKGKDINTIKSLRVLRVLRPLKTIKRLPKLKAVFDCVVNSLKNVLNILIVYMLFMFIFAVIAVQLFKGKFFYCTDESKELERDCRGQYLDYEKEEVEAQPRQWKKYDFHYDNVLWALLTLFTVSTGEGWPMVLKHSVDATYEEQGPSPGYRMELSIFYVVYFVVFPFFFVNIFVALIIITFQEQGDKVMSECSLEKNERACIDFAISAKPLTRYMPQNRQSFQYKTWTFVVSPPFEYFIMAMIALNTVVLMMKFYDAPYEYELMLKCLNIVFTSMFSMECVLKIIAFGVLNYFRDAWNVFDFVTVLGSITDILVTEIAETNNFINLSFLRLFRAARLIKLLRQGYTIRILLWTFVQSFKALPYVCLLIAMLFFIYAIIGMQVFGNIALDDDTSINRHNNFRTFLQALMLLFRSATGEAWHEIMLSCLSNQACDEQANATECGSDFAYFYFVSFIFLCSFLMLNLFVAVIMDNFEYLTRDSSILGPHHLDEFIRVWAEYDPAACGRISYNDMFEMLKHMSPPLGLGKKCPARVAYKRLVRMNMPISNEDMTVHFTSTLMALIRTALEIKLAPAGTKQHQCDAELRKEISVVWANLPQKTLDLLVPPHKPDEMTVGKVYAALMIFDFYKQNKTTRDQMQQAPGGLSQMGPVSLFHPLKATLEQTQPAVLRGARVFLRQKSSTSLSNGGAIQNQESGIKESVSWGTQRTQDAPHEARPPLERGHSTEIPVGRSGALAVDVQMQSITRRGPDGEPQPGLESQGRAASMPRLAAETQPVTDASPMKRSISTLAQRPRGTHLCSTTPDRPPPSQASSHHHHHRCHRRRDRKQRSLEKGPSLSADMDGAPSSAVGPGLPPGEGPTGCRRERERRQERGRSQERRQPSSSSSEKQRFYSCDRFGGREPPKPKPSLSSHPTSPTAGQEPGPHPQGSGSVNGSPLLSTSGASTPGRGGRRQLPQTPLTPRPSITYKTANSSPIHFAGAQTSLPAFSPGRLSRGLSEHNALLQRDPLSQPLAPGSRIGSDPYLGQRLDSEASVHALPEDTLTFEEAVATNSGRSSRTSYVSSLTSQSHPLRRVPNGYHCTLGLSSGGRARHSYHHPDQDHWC
SMILES,inhibition,inhibition [1] [%]
Cc1cc(C)cc(Nc2nc(-c3ccc(S(=O)(=O)N4CCCC4)cc3)cs2)c1,67.2% (active),
CC1CCN(C(=O)c2ccc3c(c2NCCO)C(=O)c2ccccc2C3=O)CC1,-7.6% (inactive),
CC(C)c1csc(CN2CCC(CO)(Cc3cccc(F)c3)CC2)n1,-1.1% (inactive),
CCCNC(=O)OC[C@H]1O[C@H](CCO/N=C/c2ccc(C(=O)N3[C@H](c4ccc(C)cc4)[C@@H](C)CC[C@H]3C(=O)OC)cc2)C=C[C@@H]1Oc1ccc(OC)cc1,6.9% (inactive),
O=S(=O)(c1ccc(F)cc1)N1CCN(c2ccc(-c3ccccc3)nn2)CC1,41.9% (inactive),
Cc1onc(-c2ccccc2)c1C(=O)OCC(=O)NCc1ccc(F)cc1,-0.7% (inactive),
CCOc1ccc(C(=O)NCC(=O)OCC(=O)c2ccc3c(c2)-c2ccccc2C3)cc1,18.8% (inactive),
S=C(NCc1cccnc1)NCc1cccnc1,-3.7% (inactive),
COc1cc(CNCCO)cc(Br)c1OCc1cccs1,-3.4% (inactive),
Oc1c(/C=C/C=C/C=Nc2ccccc2)sc(=S)n1Cc1ccccc1,50.6% (active),
O=C(CSc1nnc(-c2ccco2)n1-c1ccccc1)NCC1CCCO1 (stereo not drawn),9.9% (inactive),
Clc1ccc(-n2nnnc2SCc2cn3ccccc3n2)cc1,-7.5% (inactive),
O=C(O)c1ccc(-c2ccc(/C=c3/sc4nc5ccccc5n4c3=O)o2)cc1Cl,28.8% (inactive),
CCOC(=O)c1c(N2C(=O)C3CC(C)=C(C)CC3C2=O)sc(C)c1C (stereo not drawn),-2.7% (inactive),
Nc1cc(Cl)ccc1C(=O)OCC(=O)N1CCOCC1,7.5% (inactive),
Cc1cc(-c2ccc(S(=O)(=O)N(C)Cc3ccccc3)cc2)on1,9% (inactive),
CCn1c(=O)cc(OCC(=O)Nc2ccc3c(c2)OCCO3)c2ccccc21,21.8% (inactive),
Cc1c(CCO)c(=O)n2c([nH]c3ccccc32)c1C#N,-2.7% (inactive),
CCc1ccc(Nc2n[n+](-c3ccccc3)c(-c3ccc(OC)c(Br)c3)s2)cc1,19.2% (inactive),
COc1ccc(CNC(=O)C(C)OC(=O)c2cccn2C)cc1 (stereo not drawn),-0.9% (inactive),
COc1ccc(S(=O)(=O)Nc2ccccc2Cl)cc1NC(C)=O,1.4% (inactive),
CNc1ccc(Br)cc(C(=O)/C=C/c2ccc(Cl)cc2Cl)c1=O,52.7% (active),
Fc1ccc(N=c2ssnc2Cl)c(F)c1,91.2% (active),
COc1cccc(CNC(=O)CSc2nnc3c(n2)[nH]c2ccc(OC)cc23)c1,5.3% (inactive),

SMILES,inhibition,inhibition [1] [%]
Cc1c(NC(=O)C2(C)CCCCC2)c(=O)n(-c2ccccc2)n1C,-0.1% (inactive),
CCNC(=O)NC(=O)COC(=O)C1CSC2(C)CCC(=O)N12 (stereo not drawn),3.1% (inactive),
O=S(=O)(c1ccc(F)c(F)c1)N1CCCc2ccccc21,-1.2% (inactive),
Cc1cc(Cl)c(OCCOCCN2CCCCC2)c(Br)c1,-0.3% (inactive),
COc1ccccc1OCC(=O)N/N=C/C=C/c1ccc([N+](=O)[O-])o1,54.5% (active),
O=C(/C=C/c1ccccc1)Nc1nc(-c2ccncc2)cs1,54.1% (active),
COc1cc(OC)c(C2CC(=O)N3CN(c4ccccc4C)CSC3=C2C#N)cc1OC (stereo not drawn),73.1% (active),
COc1cc(/C=C2\SC(=N)N(c3ccc4c(c3)OCO4)C2=O)cc(OC)c1O,-8.5% (inactive),
NNC(=O)c1cccc(O)c1,19.5% (inactive),
NC(=O)c1sc(=S)n2c1[nH]c(=O)c1sccc12,51.8% (active),
Cc1ccc(S(=O)(=O)N2CCN(C(=O)c3ccc(Cl)nc3)CC2)cc1,3% (inactive),
COc1ccc(C2CC(=O)N3CN(c4ccc(C)c(Cl)c4)CSC3=C2C#N)cc1 (stereo not drawn),80.8% (inactive),11.1
CCOC(=O)C1=C(O)c2ccccc2C(=O)/C1=C\c1ccc(CC)cc1,54.8% (active),
CCC1Oc2ccc(C)cc2N(CC(=O)N(Cc2cccnc2)Cc2ccc(C)o2)C1=O (stereo not drawn),52.5% (active),
O=C(COC(=O)/C=C/c1ccc(F)cc1)NCc1ccco1,8.8% (inactive),
CCOC(=O)C1(Cc2ccccc2C)CCCN(C(=O)c2ccoc2)C1 (stereo not drawn),14.3% (inactive),
O=C(COC(=O)c1ccc(NS(=O)(=O)c2cccs2)cc1)NCC1CCCO1 (stereo not drawn),-3% (inactive),
CCOc1ccc2nc(NS(=O)(=O)c3ccc(NC(C)=O)cc3)sc2c1,-0.1% (inactive),
O=C(Nc1ccc2nc(-c3ccco3)c(-c3ccco3)nc2c1)N1CCCCCC1,71.2% (active),
N#CC1=C2SCN(c3ccccc3)CN2C(=O)CC1c1ccccc1Cl (stereo not drawn),57.1% (inactive),35.2
O=C(NN1C(=O)C2C3C=CC(C3)C2C1=O)c1ccncc1 (stereo not drawn),5.7% (inactive),
Cc1cc(NC(=O)OC2CCCCC2)ccc1[N+](=O)[O-],-7.7% (inactive),
O=C1N=C(N2CCN(c3ccccc3)CC2)S/C1=C\c1ccco1,37.7% (inactive),
COc1ccccc1N(CC(=O)N(CC(C)C)CC(C)C)S(=O)(=O)c1cccs1,-4.4% (inactive),

SMILES,inhibition,inhibition [1] [%]
Cn1c(=O)c2c(-c3ccc(C(C)(C)C)cc3)n(CC3CCCO3)cc2n(C)c1=O (stereo not drawn),8.1% (inactive),
O=C(/C=C/c1ccco1)Nc1nc(-c2ccccn2)cs1,54.1% (active),
Cc1cc(N2CCC(C(=O)NC3CCCCC3)CC2)nc(-c2ccccc2)n1,-4% (inactive),
Cc1cc2ccccn2c1C(=O)c1ccc(N/N=C/c2ccc(C(=O)O)cc2)c([N+](=O)[O-])c1,69.4% (active),
CC(=O)Nc1ccc2nsnc2c1,9% (inactive),
COC(=O)c1c(C)oc(C)c1S(=O)(=O)N(Cc1ccccc1)C(C)C,-16.1% (inactive),
O=C(Nc1ccc(S(=O)(=O)N2CCOCC2)cc1)c1ccc(S(=O)(=O)N2CCOCC2)cc1,7.3% (inactive),
Cc1ncc(CO)c(/C=N/NC(=S)Nc2ccc(C(C)C)cc2)c1O,16.5% (inactive),
Cc1ccc(-n2nnnc2SCc2nc3sc(C)c(C)c3c(=O)[nH]2)cc1,12% (inactive),
COc1ccc(N=c2ssnc2Cl)cc1,27.4% (inactive),
O=C(N/N=C/c1ccco1)c1cc(-c2ccc3ccccc3c2)n[nH]1,5.5% (inactive),
COc1ccc(CNC(=O)Cc2cn(C)c3ccccc23)c(OC)c1,5.9% (inactive),
CCc1ccc2nc(N(CCCN(C)C)C(=O)c3ccc(S(=O)(=O)N4CCCC4)cc3)sc2c1,-0.7% (inactive),
COc1ccc2[nH]c(=O)c(CN(Cc3nnnn3Cc3ccco3)C3CCCCC3)cc2c1,1.1% (inactive),
O=c1cc2c(=O)oc3cc(O)c(O)oc3c2c(O)c1O,70% (active),
O=C(c1cccs1)N1CCN=C1SCc1cccnc1,-1.3% (inactive),
CCOC(=O)c1[nH]c2ccccc2c1CCCN1C(=O)c2ccccc2C1=O,-6.7% (inactive),
COc1ccc(CN(CC(=O)NC(C)C)C(=O)CCC(=O)Nc2nccs2)cc1,9.7% (inactive),
O=C1CCCN1c1cc(Cl)ccc1Cl,-4.5% (inactive),
Cc1ccnc(NS(=O)(=O)c2ccc(NC(=O)C3CCCO3)cc2)n1 (stereo not drawn),-3% (inactive),
COc1ccc(C2(C)NC(=O)N(CC(=O)Nc3ccc(S(=O)(=O)N4CCCC4)cc3)C2=O)cc1 (stereo not drawn),4.9% (inactive),
CN1CCN(S(=O)(=O)c2ccc(Cl)cc2)CC1,5.7% (inactive),
Nc1nc2c(s1)CCc1ccccc1-2,-30.6% (inactive),
C#CCOCCOCCOCCNc1nc(N2CCN(C(=O)[C@H](Cc3ccc(O)cc3)n3cc([C@@H](N)CC(C)C)nn3)CC2)nc(N2CCN(C(=O)[C@H](Cc3cc4ccccc4[nH]3)n3cc([C@@H](N)CC(C)C)nn3)CC2)n1,22.3% (inactive),

SMILES,inhibition,inhibition [1] [%]
CCOc1ccc(S(=O)(=O)NCc2cccnc2)cc1C(C)C,1.4% (inactive),
NC(=O)c1cc(N2C(=O)C=CC2=O)ccc1Cl,47% (inactive),
CC(C)c1ccc(C2NC(=S)NC3=C2C(=O)CC(C)(C)C3)cc1 (stereo not drawn),-9.1% (inactive),
CC(=O)c1ccc(NC(=O)c2cc3nc4c(c(C(F)(F)F)n3n2)CCCC4)cc1,33.2% (inactive),
COc1cc2c(cc1NC(=O)C(C)OC(=O)c1ccc(S(=O)(=O)Nc3ccccc3Cl)cc1)oc1ccccc12 (stereo not drawn),56.6% (active),
COc1cc(/C=N/N=C(/C(=O)c2ccccc2)c2ccccc2)cc(OC)c1O,-2.5% (inactive),
N=C1S/C(=C\c2ccco2)C(=O)N1c1nccs1,50% (active),
Cc1cc(=O)c2ccc(Cl)cc2[nH]1,0.7% (inactive),
O=C(Nc1ccc(C2=NCCN2)cc1)c1ccc(C(=O)Nc2ccc(C3=NCCN3)cc2)c([N+](=O)[O-])c1,30.7% (inactive),
CCOC(=O)c1sc(NC(=O)CCCCCN2C(=O)c3cccc4cccc(c34)C2=O)nc1C,52.5% (active),
COc1ccc(NC(=O)Nc2nnc(-c3ccncc3)s2)cc1,3.4% (inactive),
CCCC(=O)c1cc2cc(Cl)ccc2oc1=O,-2.8% (inactive),
Cc1ccc(C(C)C)c(OCc2ccc(C(=O)N/N=C/c3ccc(O)c(O)c3)cc2)c1,20.5% (inactive),
Clc1ccc(N=c2ssnc2Cl)cc1,-17.4% (inactive),
Cc1ccc(N(C(=O)c2ccco2)C(C(=O)NC2CCCC2)c2cccnc2)cc1 (stereo not drawn),-0.3% (inactive),
COC(=O)C1C(=O)NC(SC)=C(C#N)C1c1ccccc1 (stereo not drawn),-20.5% (inactive),
CCOC(=O)c1c(NC(=O)COC)sc(C(C)=O)c1C,6.4% (inactive),
CNC(=S)N1CCN=C1Nc1nc(C)cc(C)n1,3.5% (inactive),
COc1ccc2oc(=Nc3ccccc3)c(-c3nc4ccccc4[nH]3)cc2c1,37.9% (inactive),
N#Cc1c(N)n(Cc2ccccc2)c(=O)c2cc([N+](=O)[O-])ccc12,2% (inactive),
COC(=O)N1CC(c2ccccc2)CC1=O (stereo not drawn),-7.4% (inactive),
CC(=O)c1ccc(N2CCN(C(=O)c3ccc(Cl)c(NC4=NC5CS(=O)(=O)CC5S4)c3)CC2)cc1 (stereo not drawn),3.4% (inactive),
CCN=C1NN=C(c2cc(C)n(Cc3ccco3)c2C)CS1,57.5% (active),
Cc1cc(C)cc(NC(=O)CCC(=O)N2CCSc3ccccc32)c1,-4.1% (inactive),
